Source: PubChem BioAssay AID1159580 (chemical genetic matrix, 2015)
Several values for one entry are separate records, joined by “and”; a condition that tells them apart may be missing. Equal entries are not always repeated. Out of some 5,500 compounds screened, about 2,000 (36%) were called active. About 18% were inconclusive and are not listed. Cut-off read from the data, not from the text of the source: active = normalized growth mostly below about 0.91 (no sharp cut-off); inconclusive = no clear call, values can overlap the other calls; inactive = mostly above about 0.92. The list shows a part of the results.

Assay: chemical genetic growth profiling, strain panel (AID 1159580);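 note: tested at 20 µM; growth read once vehicle control cultures reached saturation at 30 °C; 1 = growth at the plate median or of vehicle wells; lower values mean less growth of the strain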
Conditions: growth OD

Measured: normalized growth

N=c1nc(N2CCCCC2)cc(N)n1O
inactive: S. cerevisiae deletion strains, locus YJR075W, strain HOC1, active compounds read low 1 | S. cerevisiae deletion strains, locus YKL009W, strain mrt4, active compounds read low 0.948 | S. cerevisiae deletion strains, locus YKL068W, active compounds read low 0.993 | S. cerevisiae deletion strains, locus YKL085W, strain MDH1 (second series), active compounds read low 0.995 | S. cerevisiae deletion strains, locus YKL085W, strain MDH1, active compounds read low 0.995 | S. cerevisiae deletion strains, locus YKL160W, strain elf1, active compounds read low 0.969 | S. cerevisiae deletion strains, locus YKL190W, strain CNB1, active compounds read low 0.996 | S. cerevisiae deletion strains, locus YKR001C, strain vps1, active compounds read low 0.995 | S. cerevisiae deletion strains, locus YKR026C, strain gcn3, active compounds read low 0.997 | S. cerevisiae deletion strains, locus YKR091W, strain srl3, active compounds read low 0.977 | S. cerevisiae deletion strains, locus YLL001W, strain dnm1, active compounds read low 0.932 | S. cerevisiae deletion strains, locus YLL026W, active compounds read low 0.985 | S. cerevisiae deletion strains, locus YLL041C, strain sdh2, active compounds read low 0.99 | S. cerevisiae deletion strains, locus YLR027C, strain aat2, active compounds read low 1.01 | S. cerevisiae deletion strains, locus YLR039C, strain RIC1, active compounds read low 0.976 | S. cerevisiae deletion strains, locus YLR058C, strain SHM2, active compounds read low 0.97 | S. cerevisiae deletion strains, locus YLR102C, strain apc9, active compounds read low 0.981 | S. cerevisiae deletion strains, locus YLR113W, strain HOG1, active compounds read low 0.984 | S. cerevisiae deletion strains, locus YLR221C, strain rsa3, active compounds read low 0.948 | S. cerevisiae deletion strains, locus YLR258W, strain gsy2, active compounds read low 0.998 | S. cerevisiae deletion strains, locus YLR262C, strain YPT6 (second series), active compounds read low 0.989 | S. cerevisiae deletion strains, locus YLR262C, strain YPT6, active compounds read low 0.903 | S. cerevisiae deletion strains, locus YLR268W, strain sec22, active compounds read low 1.08 | S. cerevisiae deletion strains, locus YLR320W, strain mms22, active compounds read low 0.96 | S. cerevisiae deletion strains, locus YLR330W, strain CHS5, active compounds read low 0.979 | S. cerevisiae deletion strains, locus YLR342W, strain FKS1 (second series), active compounds read low 0.98 | S. cerevisiae deletion strains, locus YLR342W, strain FKS1, active compounds read low 0.985 | S. cerevisiae deletion strains, locus YLR357W, strain rsc2, active compounds read low 0.996 | S. cerevisiae deletion strains, locus YLR370C, strain arc18, active compounds read low 0.982 | S. cerevisiae deletion strains, locus YLR371W, strain rom2, active compounds read low 0.95 | S. cerevisiae deletion strains, locus YLR384C, strain iki3, active compounds read low 0.987 | S. cerevisiae deletion strains, locus YLR418C, strain cdc73, active compounds read low 0.994 | S. cerevisiae deletion strains, locus YML016C, strain PPZ1, active compounds read low 0.973 | S. cerevisiae deletion strains, locus YML032C, strain rad52, active compounds read low 0.998 | S. cerevisiae deletion strains, locus YML120C, strain ndi1, active compounds read low 0.959 | S. cerevisiae deletion strains, locus YML124C, strain tub3, active compounds read low 0.98 | S. cerevisiae deletion strains, locus YMR058W, strain fet3, active compounds read low 0.986 | S. cerevisiae deletion strains, locus YMR078C, strain ctf18, active compounds read low 0.979 | S. cerevisiae deletion strains, locus YMR125W, strain sto1, active compounds read low 0.978 | S. cerevisiae deletion strains, locus YMR129W, active compounds read low 0.99 | S. cerevisiae deletion strains, locus YMR205C, strain PFK2, active compounds read low 0.947 | S. cerevisiae deletion strains, locus YMR223W, strain ubp8, active compounds read low 0.945 | S. cerevisiae deletion strains, locus YMR231W, strain pep5, active compounds read low 0.991 | S. cerevisiae deletion strains, locus YMR263W, strain SAP30, active compounds read low 0.993 | S. cerevisiae deletion strains, locus YMR307W, strain GAS1, active compounds read low 0.935 | S. cerevisiae deletion strains, locus YNL067W, strain RPL9B, active compounds read low 0.999 | S. cerevisiae deletion strains, locus YNL071W, strain lat1, active compounds read low 0.991 | S. cerevisiae deletion strains, locus YNL128W, strain TEP1, active compounds read low 0.953 | S. cerevisiae deletion strains, locus YNL153C, strain GIM3, active compounds read low 1.01 | S. cerevisiae deletion strains, locus YNL175C, strain NOP13, active compounds read low 0.994 | S. cerevisiae deletion strains, locus YNL183C, strain NPR1, active compounds read low 0.945 | S. cerevisiae deletion strains, locus YNL197C, strain WHI3, active compounds read low 0.993 | S. cerevisiae deletion strains, locus YNL209W, strain ssb2, active compounds read low 0.984 | S. cerevisiae deletion strains, locus YNL224C, strain SQS1, active compounds read low 1.01 | S. cerevisiae deletion strains, locus YNL233W, strain BNI4, active compounds read low 0.998 | S. cerevisiae deletion strains, locus YNL248C, strain rpa49, active compounds read low 1 | S. cerevisiae deletion strains, locus YNL250W, strain rad50, active compounds read low 0.98 | S. cerevisiae deletion strains, locus YNL271C, strain bni1, active compounds read low 0.987 | S. cerevisiae deletion strains, locus YNL298W, strain CLA4, active compounds read low 0.996 | S. cerevisiae deletion strains, locus YNL307C, strain MCK1, active compounds read low 0.999 | S. cerevisiae deletion strains, locus YNL322C, strain KRE1 (second series), active compounds read low 0.98 | S. cerevisiae deletion strains, locus YNL322C, strain KRE1, active compounds read low 0.989 and 0.993 | S. cerevisiae deletion strains, locus YNR049C, strain mso1, active compounds read low 0.972 | S. cerevisiae deletion strains, locus YNR052C, strain pop2, active compounds read low 0.98 | S. cerevisiae deletion strains, locus YOL006C, strain TOP1, active compounds read low 1.02 | S. cerevisiae deletion strains, locus YOL012C, strain htz1 0.984 | S. cerevisiae deletion strains, locus YOL147C, strain pex11, active compounds read low 0.987 | S. cerevisiae deletion strains, locus YOR001W, strain rrp6, active compounds read low 1.02 | S. cerevisiae deletion strains, locus YOR061W, strain CKA2, active compounds read low 0.964 | S. cerevisiae deletion strains, locus YOR069W, strain VPS5, active compounds read low 0.987 | S. cerevisiae deletion strains, locus YOR070C, strain gyp1, active compounds read low 0.996 | S. cerevisiae deletion strains, locus YOR080W, strain dia2, active compounds read low 0.984 | S. cerevisiae deletion strains, locus YOR083W, strain WHI5 (second series), active compounds read low 1.01 | S. cerevisiae deletion strains, locus YOR083W, strain WHI5, active compounds read low 0.974 | S. cerevisiae deletion strains, locus YOR106W, strain vam3, active compounds read low 0.944 | S. cerevisiae deletion strains, locus YOR136W, strain idh2, active compounds read low 0.988 | S. cerevisiae deletion strains, locus YOR144C, strain elg1, active compounds read low 0.988 | S. cerevisiae deletion strains, locus YOR184W, strain ser1, active compounds read low 1 | S. cerevisiae deletion strains, locus YOR231W, strain MKK1, active compounds read low 1.02 | S. cerevisiae deletion strains, locus YOR265W, strain rbl2, active compounds read low 0.989 | S. cerevisiae deletion strains, locus YOR270C, strain vph1, active compounds read low 0.979 | S. cerevisiae deletion strains, locus YOR290C, strain snf2, active compounds read low 0.896 | S. cerevisiae deletion strains, locus YOR316C, strain cot1, active compounds read low 0.993 | S. cerevisiae deletion strains, locus YPL051W, strain arl3, active compounds read low 1 | S. cerevisiae deletion strains, locus YPL055C, strain LGE1, active compounds read low 0.988 and 0.98 | S. cerevisiae deletion strains, locus YPL078C, strain atp4, active compounds read low 0.968 | S. cerevisiae deletion strains, locus YPL106C, strain sse1, active compounds read low 0.948 | S. cerevisiae deletion strains, locus YPL240C, strain hsp82, active compounds read low 0.981 | S. cerevisiae deletion strains, locus YPL241C, strain CIN2, active compounds read low 0.976 | S. cerevisiae deletion strains, locus YPL256C, strain CLN2, active compounds read low 0.993 | S. cerevisiae deletion strains, locus YPR119W, strain clb2, active compounds read low 0.982 | S. cerevisiae deletion strains, locus YPR141C, strain kar3, active compounds read low 0.974 | S. cerevisiae deletion strains, locus YPR163C, strain tif3, active compounds read low 0.993 | S. cerevisiae deletion strains, locus YPR167C, strain met16, active compounds read low 0.995 | S. cerevisiae deletion strains, strain wtn01, active compounds read low 1.04 | S. cerevisiae strains, strain wild type, active compounds read low 0.992
